PAX8 inh HTS = inhibitors of PAX8-driven TPO luciferase reporter, primary screen, RMG-I cells, single concentration | SteadyGlo, 24 h | inhibition, % at 12.6 µM | 1.2% of 360,000 active | AID 652154, 2013;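 active = mean replicate inhibition at least 60% with every replicate also reaching 60%; inconclusive = only one of the two criteria is met; inactive = mean below 60% and not all replicates reaching 60%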;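 also: luciferase light reporting Pax8 driven TPO promoter activity; plate controls were median of neutral control wells for no effect and mitoxantrone controls for full effect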
LMP1 NFkB inh = EBV LMP1-driven NF-kappaB luciferase reporter inhibitors, primary screen, cell-based, luminescence, single point; LMP1-induced NF-kappaB luciferase reporter cells; inhibition, % at 12.5 µM; 0.69% of 350,000 active; in the data active = inhibition above about 41%; inconclusive = no clear call, values can overlap the other calls;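 also: 0% = neutral control wells and 100% = reference inhibitor control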
TRPM1 prom inh = inhibitors of MITF-dependent TRPM1 promoter reporter, primary screen, cell-based, SK-MEL-5, single point, luciferase | inhibition, % at 12.5 µM | AID 488899, 2010 | SK-MEL-5 TRPM1 promoter luciferase, 24 h | 0.83% of 330,000 active;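 active = mean inhibition across replicates of 60% or more, whatever share of single replicates reaches that level; inconclusive = some that reach 60%, reason not given; inactive = mean inhibition across replicates below 60%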
Shn3 inh set2 = reduction of Shn3 3'UTR firefly luciferase signal, primary screen, Schnurri-3 inhibitor project, cell-based, Clone20 osteoblasts, set 2 | Clone20 osteoblast Shn3 3'UTR firefly luciferase, 24 h | inhibition, % at 12.5 µM | 0.52% of 360,000 active;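 active = mean inhibition of at least 75% with every replicate also reaching 75%; inconclusive = mean inhibition at least 75% but some replicate below; inactive = mean inhibition below 75%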;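 also: 0% = median of neutral control wells and 100% = pilot-screen positive control compound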
EWS-Fli inh = EWS/Fli-driven NR0B1 reporter inhibitors, primary screen, A673 cells, NR0B1 luciferase, luminescence, MLPCN library. AID 651661, 2012. inhibition, % at 12.6 µM. 0.67% of 350,000 active. viability-normalised;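 active = mean inhibition of at least 50% after viability correction, with every replicate also passing that limit; inconclusive = mean reaches 50% but only one of two replicates passes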;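 also: firefly luciferase signal divided by Alamar Blue viability fluorescence both relative to DMSO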
LGR2 inh = inhibitors of bursicon-induced LGR2 CRE-luciferase signal, primary screen, cell-based, HEK293, CRE-luciferase reporter, bursicon stimulation; AID 720647, 2013; bursicon-stimulated, 4 h; inhibition, % at 9.99 µM; 0.35% of 380,000 active;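 active = drop in luminescence signal, shown as inhibition above about 50% in the replicate tests, limit read from the data, passing the limit was not always enough; inconclusive = probably only some replicates passing the limit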;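 also: agonist challenge used bursicon conditioned medium at about half maximal strength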
An asterisk follows results filed as active; ? = inconclusive; . = no result given. The list is not random: actives were taken first. Their share in the collection is about 2.2%.

SMILES | PAX8 inh HTS | LMP1 NFkB inh | TRPM1 prom inh | Shn3 inh set2 | EWS-Fli inh | LGR2 inh
COc1ccc(-c2cnc3c(c2)C(=O)N([C@H](C)CO)C[C@H](C)[C@H](CN(C)S(=O)(=O)c2ccc(OC)cc2)O3)cc1 | . | . | . | . | -2 | 10
CN1C(=O)c2cc(NC(=O)Nc3ccccc3)ccc2OC[C@@H]2O[C@H](CC(=O)O)CC[C@H]21 | -17 | . | . | . | 9 | 9
COc1cccc(NC(=O)N2C[C@H](O)COC[C@H]3O[C@H](CC(=O)NC4CCCC4)CC[C@@H]32)c1 | -12 | . | . | . | -9 | 5
CCOC(=O)C(=CNc1cc(C)nn1-c1ccc(Cl)cc1)C(=O)OCC | 34 | 12 | 39 | . | . | .
COc1ccc(/C=C2\CC/C(=C\c3ccc(OC)c(OC)c3)C2=O)cc1OC | 9 | 3 | 24 | -37 | -23 | -4
C[C@H]1CCCCO[C@@H](CN(C)Cc2ccc(C(=O)O)cc2)[C@@H](C)CN([C@@H](C)CO)C(=O)c2cc(NC(=O)Nc3ccc(C(F)(F)F)cc3)ccc2O1 | 3 | . | . | . | -12 | 3
O=C(C[C@@H]1C[C@H]2c3cc(NS(=O)(=O)c4ccc(F)cc4)ccc3O[C@H]2[C@H](CO)O1)NCc1ccc(Cl)cc1 | 78* | . | . | . | -15 | 3
COc1cc(OC)cc(C(=O)NCCSC2CCCCC2)c1 | -1 | 1 | -8 | 12 | -8 | 7
O=C(C[C@H]1CC[C@H]2[C@@H](COC[C@@H](O)CN2S(=O)(=O)c2ccccc2Cl)O1)N1CCC(Cc2ccccc2)CC1 | 80* | . | . | . | 23 | 4
COc1ccc(S(=O)(=O)N(C)C[C@H]2Oc3c(NC(=O)CCC(F)(F)F)cccc3C(=O)N([C@H](C)CO)C[C@@H]2C)cc1 | 8 | 56* | 9 | 1 | -1 | 0
COc1ccc(S(=O)(=O)Nc2ccc3c(c2)CC(=O)N([C@H](C)CO)C[C@@H](C)[C@H](CN(C)Cc2ccc(Oc4ccccc4)cc2)O3)cc1 | -5 | . | . | . | 16 | -10
CN(C)CC#Cc1ccc([C@H]2[C@H](CO)N3CCCCN(C(=O)Nc4ccccc4F)C[C@@H]23)cc1 | 11 | . | . | . | -6 | 4
Fc1ccc(CNc2ncccn2)cc1 | 13 | 0 | 12 | -11 | -14 | -3
COc1c(CC=C(C)C)cc(C2CC(=O)c3c(O)cc(O)cc3O2)cc1CC=C(C)C (stereo unspecified) | . | -7 | -4 | 90* | -1 | .
O=C(NCC1CCCCC1)[C@H]1[C@H](CO)[C@H]2Cn3c(cccc3=O)[C@@H]1N2CCc1ccccc1 | . | . | . | . | -3 | 7
CO[C@@H]1CN(C)C(=O)c2cc(NC(=O)c3cccc(Oc4ccccc4)c3)ccc2OC[C@H](C)NC[C@H]1C | . | . | . | . | 29 | -7
CC(C)C(=O)N1CCN(c2ccc(NC(=O)c3ccc4c(c3)OCCO4)cc2Cl)CC1 | . | 0 | 16 | 43 | . | 85*
CCOCCCNC(=O)c1cc2c(s1)-c1ccccc1SC2 | -20 | 5 | -14 | -31 | -5 | 5
CCS(=O)(=O)c1ncc(Cl)c(C(=O)Nc2ccc(S(=O)(=O)N(C)c3ccccc3)cc2)n1 | 110* | 57* | 98* | 99* | . | 9
CCCN1C=CC(=C2C(=O)c3ccccc3C2=O)C=C1 | . | 87* | 105* | 77 | . | .
C[C@H](CO)N1C[C@H](C)[C@H](CN(C)S(=O)(=O)c2ccc(Cl)cc2)OCCCC[C@H](C)Oc2ccc(NS(=O)(=O)c3ccc(F)cc3)cc2C1=O | 81* | . | . | . | 3 | 19
O=C(Cc1ccc(Cl)cc1)NCCc1c[nH]c2ccccc12 | -14 | 1 | 6 | 1 | 18 | 6
Cc1cc(C(=O)N/N=C/c2sc(N3CCOCC3)nc2-c2ccccc2)c(C)o1 | 20 | 41* | 13 | -12 | 4 | -5
COc1cccc(NC(=O)N[C@@H]2C=C[C@@H](CC(=O)Nc3ccccc3)O[C@@H]2CO)c1 | . | . | . | . | -7 | -12
O=C(c1cnccn1)N1CC(=O)N2[C@H](CO)[C@H](c3ccc(-c4cccc(F)c4)cc3)[C@H]2C1 | -5 | . | . | . | -14 | 21
SMILES | PAX8 inh HTS | LMP1 NFkB inh | TRPM1 prom inh | Shn3 inh set2 | EWS-Fli inh | LGR2 inh
COc1ccc(N2C3=[N+](CC2(C)O)c2ccccc2CC3)cc1 (stereo unspecified) | . | 69* | 8 | 0 | 1 | -41
CCCCCCN(C(=O)CCCN1C(=O)NC(c2ccc(-c3ccccc3)cc2)C(C(=O)OCc2ccccc2)=C1C)C(C)C(=O)NCCCC (stereo unspecified) | 99* | 5 | 6 | 22 | -1 | -9
CCCCC(=O)NC(c1ccc(N(CC)CC)cc1)c1ccc2cccnc2c1O (stereo unspecified) | 93* | 82* | 58 | 94* | 49 | .
C=C(C)c1nc(Oc2ccccc2)nc(Oc2ccccc2)n1 | 97* | -2 | ? | 36 | 42 | 20
COc1ccc(NC(=O)N(C)C[C@H]2Oc3ncc(-c4ccc(C#N)cc4)cc3C(=O)N([C@H](C)CO)C[C@@H]2C)cc1 | . | . | . | . | 3 | -10
COc1cc(C(=O)/C=C/c2cccnc2)c([N+](=O)[O-])cc1OC | 94* | 18 | 34 | 26 | 38 | 64*
CC[C@H](C)Cc1cn([C@@H](CCCCNC(=O)OC(C)(C)C)C(=O)NCCCCCCCCCCC(=O)N2CCN(C(=O)OC(C)(C)C)CC2)nn1 | 27 | 26 | 68* | 69 | 23 | .
O=c1cc(O)c2sc(Nc3ccc(F)c(Cl)c3)nc2[nH]1 | 74* | -104 | 30 | -1 | 28 | 5
O=C(C[C@H]1CC[C@@H]2[C@H](COC[C@@H](O)CN2Cc2cccc(C(F)(F)F)c2)O1)NCc1ccc(F)cc1 | 12 | . | . | . | 21 | 8
Oc1c(CN2CCCCC2)cc(COCc2ccccc2)c2cccnc12 | 64* | 79* | 88* | 92* | . | .
CC(C)=CCN(C(=O)C#Cc1ccccc1)[C@H](CO)c1ccccc1 | 105* | . | . | . | 42 | .
CC(C)NC(=O)Nc1ccc2c(c1)CC(=O)N([C@@H](C)CO)C[C@@H](C)[C@H](CN(C)Cc1ccncc1)O2 | -14 | . | . | . | -3 | 4
CC(C)CC(=O)/C(=C\c1ccc(Cl)cc1Cl)n1cncn1 | . | 8 | 86* | 14 | . | .
Cc1ccc(S(=O)(=O)N2CCN(C(=O)C3CCN(c4ncnc5sc(C)c(C)c45)CC3)CC2)c(C)c1 | 42 | 18 | 12 | 92* | 38 | 20

Source: PubChem BioAssay
